In PubChem BioAssay AID1445 (SRMLSC, 2008):
The campaign covered roughly 220,000 compounds. About 910 (0.41%) were called active.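 How the source made its calls: active means primary inhibition above the hit cutoff, then over 50% inhibition at one or more dose response concentrations (cut at about 23% in these data, passing the limit was not always enough); inconclusive means conflicting primary data, or primary hits not chosen for dose response; inactive means low primary inhibition, or under 50% at every dose.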 Many of the other results were omitted from the sample, so actives are more common in it than they were. Potency and affinity values are given separately.

What follows are molecules tested against Aminopeptidase N (Plasmodium falciparum (isolate 3D7)) (UniProt O96935) (assay: malaria alanyl aminopeptidase activity blockers – biochemical, fluorogenic H-Leu-NHMec substrate, 1536-well (AID 1445;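 further: plate controls were DMSO full reaction for no effect and no enzyme background for full effect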)). Conditions: recombinant M1AAP, H-Leu-NHMec fluorogenic kinetic assay; at 30 µM, hits give high values unless noted.
Aminopeptidase N (Plasmodium falciparum (isolate 3D7)), sequence (O96935 whole entry, looked up): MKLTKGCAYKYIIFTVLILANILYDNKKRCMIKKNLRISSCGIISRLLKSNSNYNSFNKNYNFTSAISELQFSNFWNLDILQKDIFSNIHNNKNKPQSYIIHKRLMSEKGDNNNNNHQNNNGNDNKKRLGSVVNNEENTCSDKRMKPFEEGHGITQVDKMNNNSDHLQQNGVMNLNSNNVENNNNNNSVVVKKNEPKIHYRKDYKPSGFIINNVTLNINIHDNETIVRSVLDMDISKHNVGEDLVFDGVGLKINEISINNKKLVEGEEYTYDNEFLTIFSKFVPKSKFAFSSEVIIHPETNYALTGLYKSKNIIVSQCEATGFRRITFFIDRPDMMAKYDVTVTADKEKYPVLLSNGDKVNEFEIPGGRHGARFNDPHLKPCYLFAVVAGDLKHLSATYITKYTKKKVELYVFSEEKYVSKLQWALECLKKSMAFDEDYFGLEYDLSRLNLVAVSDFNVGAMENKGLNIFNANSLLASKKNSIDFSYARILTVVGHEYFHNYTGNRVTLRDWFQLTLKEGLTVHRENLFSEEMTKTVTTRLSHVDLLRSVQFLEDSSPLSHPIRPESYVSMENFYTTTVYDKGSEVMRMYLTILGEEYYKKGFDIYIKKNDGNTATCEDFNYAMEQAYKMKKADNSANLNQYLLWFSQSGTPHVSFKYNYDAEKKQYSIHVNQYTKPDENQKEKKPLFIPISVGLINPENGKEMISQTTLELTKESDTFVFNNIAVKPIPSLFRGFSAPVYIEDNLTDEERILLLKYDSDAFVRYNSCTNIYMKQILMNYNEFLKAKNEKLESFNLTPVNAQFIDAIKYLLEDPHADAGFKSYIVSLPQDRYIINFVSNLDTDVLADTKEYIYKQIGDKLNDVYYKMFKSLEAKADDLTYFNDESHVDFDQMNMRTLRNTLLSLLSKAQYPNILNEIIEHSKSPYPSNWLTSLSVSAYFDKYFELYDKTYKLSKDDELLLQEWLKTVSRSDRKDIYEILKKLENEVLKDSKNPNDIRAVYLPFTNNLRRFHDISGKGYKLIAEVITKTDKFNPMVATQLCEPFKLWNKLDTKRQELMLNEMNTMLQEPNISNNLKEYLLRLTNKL

inhibition, inactive:
O=C1NC(=S)S/C1=C\c1coc2ccccc2c1=O 14.4%, Cc1ccc(C(c2nnnn2CCC(C)C)N2CCN(C)CC2)cc1 (configuration not stated) -0.91%, O=S(=O)(Nc1cccnc1)c1ccc(Cl)cc1 1.51%, COc1cc(OC)c(NC(C)C(=O)N2CCCC2)cc1Cl (configuration not stated) 11.4%, CC(/C=C1\SC(=S)N(NC(=O)c2cccc(O)c2)C1=O)=C\c1ccccc1 -3.91%, O=c1oc2ccccc2nc1/C=C(O)/C=C\c1ccccc1 5.28%, COc1ccc(Oc2c(C)oc3c(CN(C)C)c(O)ccc3c2=O)cc1 2.59%, Cc1[nH][nH]c(=O)c1C(c1ccc(O)c([N+](=O)[O-])c1)c1c(C)[nH][nH]c1=O 14%, Clc1ccc(/C=N\Nc2ccccc2)cc1 4.31%, COc1cc(C(=O)NCc2cn3ccccc3n2)cc(OC)c1OC 9.74%, COc1ccc(C2CC(c3ccccc3)=NN2C(=O)COC(=O)C2CC2)cc1 (configuration not stated) 8.28%, CCC(c1nnnn1Cc1ccco1)N(Cc1cc2cc(OC)ccc2[nH]c1=O)C1CCCCC1 (configuration not stated) 14.1%, Cc1ccc(S(=O)(=O)c2nc(NCCCn3ccnc3)sc2Cl)cc1 1.08%, CCN(CC)S(=O)(=O)c1ccc(N/N=C/c2ccccc2OCC(=O)O)c([N+](=O)[O-])c1 11.3%, O=C(O)C(CC1CCCCC1)N1CCS(=O)(=O)CC1 (configuration not stated) -6%, COc1ccc(/C=C\C(=O)NCC(=O)N/N=C/c2ccc(O)cc2O)cc1 33.7%, O=C(O)c1ccccc1N/N=C/c1cc(Br)cc(Br)c1O 17.7%, Cc1cccc(NC(=O)CSc2nc(-c3ccccc3)c(C#N)c(=O)[nH]2)c1C 14.7%, COc1ccccc1Nc1nc(N)nc(CN2CCC(C)CC2)n1 3.95%, O=C(O)CC/C(=C\c1cccc(NC(=O)c2ccccc2Cl)c1)c1nc2ccccc2s1 18%, O=C(CCCCn1c(=O)[nH]c2ccccc2c1=O)NCCc1c[nH]c2ccccc12 3.37%, C=CCN1C(=S)N[C@@H]2CS(=O)(=O)C[C@@H]21 5.08%, Cc1nc2ccc(Cl)cc2c(-c2ccccc2Cl)c1CC(=O)O -0.5%, CS(=O)(=O)c1ccc2nnn(OCC(=O)Nc3ccc(Br)cc3Br)c2c1 1.15%, Oc1c(Cl)cc(Cl)c2c1NCCC2 7.06%, CCOc1cc(/C=C2\SC(=O)N=C2N)ccc1O 22%, CC1CCCCC1NC(=O)CSc1nnc(CNC(=O)c2ccccc2)n1C (configuration not stated) -2.54%, CC1(C)CC(=O)C(C=NCCN2CCN(C(=S)NC3CCCCC3)CC2)=C(O)C1 -1.18%, CC(C)C(=O)N1CCC(CN=CC2=C(O)CC(C)(C)CC2=O)CC1 6.11%, Cc1sc2ncnc(SCC(=O)N3CCC(c4noc5ccc(F)cc45)CC3)c2c1C 1.38%, CCOC(=O)C1=C2NC(=O)c3ccccc3N2C(=O)C1 7.37%, Cc1ccccc1Cn1c(Cc2ccccc2)nc2ccccc21 -1.18%, O=C(O)c1ccc2c(c1)C1C=CCC1C(c1ccncc1)N2 (configuration not stated) 9.23%, O=C1NCC(COCc2ccco2)O1 (configuration not stated) -4.49%, CC(=NCc1cccnc1)C1=C(O)c2ccccc2C1=O 4.58%, Cc1ccnc(NS(=O)(=O)c2ccc(NC(=O)c3cncc(Br)c3)cc2)n1 -0.33%, O=C1CN2C(=Nc3ccc(Br)cc3C2c2ccccc2)CCN1 (configuration not stated) 3.13%, Cc1ccc(SCc2[nH]nc3c2C2(C(=O)N(C)c4ccccc42)C(C#N)=C(N)O3)cc1 (configuration not stated) 5.03%, O=c1c(-c2ccc3c(c2)OCCO3)coc2cc(O)cc(O)c12 13.2%, Cc1ccc(C2Nc3ccc4ccccc4c3C3=C2C(=O)CC(C)(C)C3)o1 (configuration not stated) 16%, CCn1c(=O)c(C(=O)NNS(=O)(=O)c2ccc(C)cc2)c(O)c2ccccc21 5.97%, COCCNC(=O)c1cc2cc(Br)cc(Br)c2oc1=O 2.6%, Cc1ccc(Oc2ccc(OCC(=O)NC(C)C(=O)O)cc2)cc1 (configuration not stated) 12.1%, O=S(=O)(Nc1ncnc2sc3c(c12)CCC3)c1cc(F)ccc1F 11.3%, COc1ccccc1NC(=O)c1cc([N+](=O)[O-])ccc1NCCN1C(=O)CCC1=O 10.1%, O=C(O)CCN1C(=O)/C(=C\c2ccc(-c3nc4ccccc4s3)o2)SC1=S 20.7%, N#Cc1c(-c2ccccc2)c(C#N)c2nc3ccccc3n2c1N 3.17%
